Test results as given in PubChem BioAssay AID1037 (National Center for Advancing Translational Sciences (NCATS), 2008).
Active and inactive are the calls of the source. Calls follow the shape of the full dose curve.

Assay: NSCLC 2 Cell Viability Secondary Assay for qHTS Assay for Epigenetic Modulators
Conditions: NSCLC 2 viability, MTS absorbance, 4 days
Excerpt: NIH Molecular Libraries Screening Centers Network [MLSCN] NIH Chemical Genomics Center [NCGC] MLSCN Grant: 1 X01 MH079860-01 Assay Provider: Elisabeth D. Martinez, University of Texas SW Medical Center NCGC Assay Overview: This secondary assay characterizes selected actives identified in the qHTS of the Locus Derepression (LDR) assay (PubChem AID 597). The LDR assay detects the derepression of a GFP reporter that is stably integrated in a region of the genome of murine c127i mammary cells that is presumably silenced. Compounds that cause derepression of the locus to express GFP are identified by enumerating GFP positive cells using a laser-scanning microplate cytometer. Selected LDR actives were assayed for killing of NSCLC 2, a patient-derived nonsmall cell lung carcinoma line. Known epigenetic drugs, like histone deacetylase inhibitors, can block cancer cell growth. NSCLC 2 cell viability was measured using Cell Titer 96 AQueous One (Promega), an assay which detects the ability of metabolically active cells to reduce a tetrazolium salt substrate (MTS), into a soluble formazan product that can be measured by colorimetry.
NCGC Assay Protocol Summary NSCLC 2 cells were plated in 96-well flat bottom tissue culture dishes (Corning) and grown overnight at 37 C and 5% CO2, then treated with compounds, incubated 4 days, and assayed for viability using the Cell Titer 96 AQueous One kit (Promega) according to the manufacturer's protocol. Absorbance at 490 nm and 650 nm (reference) was measured by a Spectra Max (Molecular Devices). Data were normalized to the untreated control (100% viability). Each cell line was tested in one or two independent assays, each containing 4 or 8 replicates. For further details, see R.L. Johnson, W. Huang, A. Jadhav, C.P. Austin, J. Inglese, E.D. Martinez, A Quantitative High-Throughput Screen Identifies Potential Epigenetic Modulators of Gene Expression, Analytical Biochemistry (2007), doi: 10.1016/j.ab.2007.12.028

**Q.** Which Potency does the source give for CC(C)C(=O)NC(c1ccco1)c1cc([N+](=O)[O-])c2cccnc2c1O (stereo not drawn) here?
**A.** Its Potency is 6 µM (active).

**Q.** For CC(C)C(=O)NC(c1ccc(N(C)C)cc1)c1ccc2cccnc2c1O (stereo not drawn), which Potency is on record?
**A.** Its Potency is 0.2 µM (active).

**Q.** Which outcome does the source give for O=C(CSc1cccc2cccnc12)N1CCCC1 here?
**A.** The outcome was “inactive”.

**Q.** With CC(C)C(=O)NC(c1ccco1)c1ccc2cccnc2c1O (stereo not drawn) as the molecule, how does the Potency read?
**A.** Its Potency is 0.8 µM (active).

**Q.** Which outcome does the source give for O=C(CSc1cccc2cccnc12)NCc1ccccc1 here?
**A.** Its outcome is “inactive”.

**Q.** For CC(/C=C/C(=O)NO)=C\[C@@H](C)C(=O)c1ccc(N(C)C)cc1, which Potency is on record?
**A.** Its Potency is 0.04 µM (active).

**Q.** With CN1C(=S)SC(c2ccccc2)N(C)C1c1ccccc1 (stereo not drawn) as the molecule, how does the outcome read?
**A.** The outcome was “inactive”.

**Q.** Which Potency does the source give for O=Nc1ccc(O)c2ncccc12 here?
**A.** The Potency was 1 µM (active).
